Here are results for 24 compounds from PubChem BioAssay (NCATS).

What all share (assay): qHTS profiling for inhibitors of Plasmodium falciparum proliferation (AID 504749); also: nearly all actives have a fitted effect of over 60% in size
Details in all cases: P. falciparum in erythrocytes, SYBR Green DNA, 72 h; series mostly up to 28.7 µM
(qHTS replaces the single test concentration by a dilution series.)

Experiment [1] concerns PAD. An outline of the steps: (§1)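 Parasite proliferation within erythrocytes, 72 h exposure. Endpoint: SYBR Green I fluorescence after overnight lysis at room temperature. Controls: 0.29 uM artemisinin, DMSO.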
Experiment [2] concerns PC15. The gist of the method: as §1
In experiment [3] the test system is PC26. The gist of the method: as §1
In experiment [4] the test system is PC49. An outline of the steps:
as §1

For experiment [5], the system named is SC27B. The gist of the method:
as §1

The test system of experiment [6] is TAB109. An outline of the steps: as §1
For experiment [7], the system named is TAB113. The gist of the method:
as §1

Experiment [8] has as its system TAB165. The gist of the method:
as §1

Experiment [9] has as its system W2. The gist of the method: as §1

Inconclusive results are not listed. A number with no mark means an inactive call. Calls of active or inactive are those of the source. Calls follow the shape of the dose curve; as a rule, active = well fitted inhibition curve with a large enough effect; inconclusive = small, poorly fitted or top-dose-only effect; inactive = flat fitted curve, though single readings scatter.
Potency is read from the fitted curve at half-maximal effect.

Regarding `CCCc1ccc(C(=O)O)cc1`, the Potency result in [1], in experiment [2], in experiment [3], in [4], in [5] and in experiment [6] was “inactive” throughout. The Potency entry in experiment [7], in [8] and in [9] was “inactive” in each case.

Take `C=C1C(CCl)(CCl)C2(Cl)C(Cl)C(Cl)C1(Cl)C2(Cl)Cl` (stereo unspecified): the Potency in experiment [1] was 708 nM (active); in experiment [2], 2000 nM (active); in [3], 1900 nM (active); in [4] it was 3980 nM (active); in experiment [5], 1780 nM (active); in experiment [6], 3160 nM (active). Also, the Potency in experiment [7] is 2820 nM (active); in [8], 1780 nM (active); in experiment [9] it was 849 nM (active).

`O=P(O)(O)CP(=O)(O)O`: the Potency result in [1], in experiment [2], in experiment [3], in experiment [4], in [5] and in experiment [6] was “inactive” in each case. Besides, the Potency result in experiment [7], in experiment [8] and in experiment [9] was “inactive” each time.

As for `CCN(CC)CCCC(C)Nc1cc(/C=C/c2ccccc2Cl)nc2cc(Cl)ccc12` (stereo unspecified), the Potency is 1000 nM (active) in experiment [1]; 2000 nM (active) in experiment [2]; 5360 nM (active) in experiment [3]; 8910 nM (active) in experiment [4]; 2820 nM (active) in [5]; 2510 nM (active) in experiment [6]. Further, the Potency in experiment [7] was 1780 nM (active); in experiment [8] it was 2240 nM (active); in experiment [9], 601 nM (active).

Regarding `CCCCCCCCCCCC(=O)OCC(O)CO` (stereo unspecified), the Potency entry in experiment [1], in experiment [2], in experiment [3], in experiment [4], in [5] and in [6] was “inactive” each time. The Potency result in [7], in experiment [8] and in experiment [9] was “inactive” in each case.

On to `CCCCCCCCCCCCCC(=O)OCC(COP(=O)([O-])OCC[N+](C)(C)C)OC(=O)CCCCCCCCCCCCC` (stereo unspecified), for which the Potency result in experiment [1], in experiment [2], in experiment [3], in [4], in experiment [5] and in [6] was “inactive” in each case. The Potency entry in experiment [7], in experiment [8] and in experiment [9] was “inactive” each time.

With `CC(=O)Oc1cc(C(F)(F)F)ccc1C(=O)O`, the Potency entry in experiment [1], in [2], in [3], in experiment [4], in [5] and in experiment [6] was “inactive” each time. The Potency result in [7], in experiment [8] and in experiment [9] was “inactive” each time.

For `CC(CC=O)CCCC(C)(C)O` (stereo unspecified), the Potency entry in experiment [1], in experiment [2], in experiment [3], in [4], in experiment [5] and in experiment [6] was “inactive” each time. The Potency entry in experiment [7], in experiment [8] and in experiment [9] was “inactive” in each case.

Take `[O]=[Bi][O][Bi]=[O]`: the Potency result in experiment [1], in [2], in experiment [3], in [4], in experiment [5] and in [6] was “inactive” throughout. Moreover, the Potency result in experiment [7], in [8] and in experiment [9] was “inactive” each time.

As to `S=C1SCN(Cc2ccccc2)CN1Cc1ccccc1`, the Potency result in experiment [1], in experiment [2], in [3], in [4], in experiment [5] and in experiment [6] was “inactive” throughout. Besides, the Potency entry in [7], in experiment [8] and in experiment [9] was “inactive” in each case.

For `O=C(O)CCC(=O)c1ccc(-c2ccccc2)cc1`, the Potency result in experiment [1], in experiment [2], in experiment [3], in experiment [4], in experiment [5] and in [6] was “inactive” each time. The Potency entry in experiment [7], in experiment [8] and in [9] was “inactive” each time.

Take `CC(C)(COP(=O)(O)OP(=O)(O)OC[C@H]1O[C@@H](n2cnc3c(N)ncnc32)[C@H](O)[C@@H]1OP(=O)(O)O)C(O)C(=O)NCCC(=O)NCCS` (stereo partly specified): the Potency entry in [1], in experiment [2], in experiment [3], in [4], in experiment [5] and in experiment [6] was “inactive” in each case. The Potency entry in experiment [7], in experiment [8] and in experiment [9] was “inactive” throughout.

In the case of `O[C@@H]([C@H](O)[C@H](O)CBr)[C@H](O)CBr`, the Potency result in experiment [1], in experiment [2], in [3], in experiment [4], in experiment [5] and in experiment [6] was “inactive” throughout. In addition, the Potency result in [7], in [8] and in experiment [9] was “inactive” throughout.

In the case of `CC1=CCC2CC1C2(C)C` (stereo unspecified), the Potency result in experiment [1], in experiment [2], in [3], in experiment [4], in experiment [5] and in experiment [6] was “inactive” throughout. Also, the Potency result in [7], in [8] and in experiment [9] was “inactive” each time.

`CC(CCc1ccc(O)cc1)NCC(O)c1ccc(O)cc1` (stereo unspecified): the Potency result in experiment [1], in [2], in experiment [3], in [4], in [5] and in experiment [6] was “inactive” in each case. For the same compound, the Potency result in experiment [7], in experiment [8] and in experiment [9] was “inactive” in each case.

`Cc1ccc(C(C)(C)c2ccc(C)cc2)cc1`: the Potency result in experiment [1], in [2], in experiment [3], in experiment [4], in experiment [5] and in experiment [6] was “inactive” in each case. Further, the Potency result in experiment [7], in [8] and in experiment [9] was “inactive” throughout.

With `CC/C(=C(/CC)c1ccc(OP(=O)(O)O)cc1)c1ccc(OP(=O)(O)O)cc1`, the Potency result in experiment [1], in experiment [2], in experiment [3], in [4], in [5] and in experiment [6] was “inactive” throughout. The Potency result in [7], in experiment [8] and in [9] was “inactive” each time.

For `CC(=O)NCCCS(=O)(=O)O`, the Potency entry in [1], in [2], in experiment [3], in experiment [4], in experiment [5] and in [6] was “inactive” in each case. Also, the Potency result in experiment [7], in experiment [8] and in experiment [9] was “inactive” each time.

Regarding `COc1ccc(/C=C/C(=O)O)cc1`, the Potency result in [1], in experiment [2], in [3], in experiment [4], in experiment [5] and in experiment [6] was “inactive” each time. Besides, the Potency entry in experiment [7], in experiment [8] and in experiment [9] was “inactive” throughout.

Consider `C[C@H](CCCC(C)(C)O)[C@H]1CC[C@H]2[C@@H]3CC=C4C[C@@H](O)CC[C@]4(C)[C@H]3CC[C@]12C`, for which the Potency entry in experiment [1], in experiment [2], in experiment [3], in experiment [4], in experiment [5] and in [6] was “inactive” in each case. Besides, the Potency result in [7], in experiment [8] and in experiment [9] was “inactive” in each case.

For `CN1C(=O)OC(C)(C)C1=O`, the Potency entry in experiment [1], in experiment [2], in experiment [3], in experiment [4], in experiment [5] and in [6] was “inactive” in each case. Moreover, the Potency result in [7], in [8] and in [9] was “inactive” in each case.

Consider `O=C1c2ccccc2C(=O)C1c1ccc(Cl)cc1`, for which the Potency entry in experiment [1], in [2], in [3], in experiment [4], in experiment [5] and in [6] was “inactive” each time. Besides, the Potency entry in [7], in [8] and in experiment [9] was “inactive” each time.

Consider `CC1CCC(NC(=O)N(CCCl)N=O)CC1` (stereo unspecified), for which the Potency result in experiment [1], in experiment [2], in experiment [3], in experiment [4], in experiment [5] and in experiment [6] was “inactive” each time. The Potency entry in [7] and in experiment [8] was “inactive” in each case. For the same compound, in [9], the Potency is 10700 nM (active).

In the case of `Nc1ncnc2c1ncn2CCOCP(=O)(O)O`, the Potency result in experiment [1], in experiment [2], in experiment [3], in experiment [4], in experiment [5] and in [6] was “inactive” in each case. Besides, the Potency result in experiment [7], in experiment [8] and in [9] was “inactive” throughout.
